In the library only some 2% were active in any assay of this set; here they are far more common.
FAS TE block – FAS thioesterase (human) inhibition; P49327; recombinant FAS-TE, OMFH fluorogenic substrate, fluorescence endpoint; inhibition, % at 15 µM; hit rate 0.67% among 360,000;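 active = compounds whose normalised, plate-corrected inhibition of enzyme fluorescence in the single-dose primary screen is 50% or more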;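 note: 0% = DMSO with enzyme and 100% = substrate without enzyme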
GC-B act – GC-B (human) receptor activation. P20594. HEK293-GC-B cells, CNP EC30, cGMP TR-FRET; 0% at EC30 CNP, 100% saturating CNP. activation, % at 10 µM. hit rate 0.11% among 370,000;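 active = activation at 10 µM reaching about 35% in either raw or pattern-adjusted values, limit read from the data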
Target sequence (P20594 whole entry, looked up): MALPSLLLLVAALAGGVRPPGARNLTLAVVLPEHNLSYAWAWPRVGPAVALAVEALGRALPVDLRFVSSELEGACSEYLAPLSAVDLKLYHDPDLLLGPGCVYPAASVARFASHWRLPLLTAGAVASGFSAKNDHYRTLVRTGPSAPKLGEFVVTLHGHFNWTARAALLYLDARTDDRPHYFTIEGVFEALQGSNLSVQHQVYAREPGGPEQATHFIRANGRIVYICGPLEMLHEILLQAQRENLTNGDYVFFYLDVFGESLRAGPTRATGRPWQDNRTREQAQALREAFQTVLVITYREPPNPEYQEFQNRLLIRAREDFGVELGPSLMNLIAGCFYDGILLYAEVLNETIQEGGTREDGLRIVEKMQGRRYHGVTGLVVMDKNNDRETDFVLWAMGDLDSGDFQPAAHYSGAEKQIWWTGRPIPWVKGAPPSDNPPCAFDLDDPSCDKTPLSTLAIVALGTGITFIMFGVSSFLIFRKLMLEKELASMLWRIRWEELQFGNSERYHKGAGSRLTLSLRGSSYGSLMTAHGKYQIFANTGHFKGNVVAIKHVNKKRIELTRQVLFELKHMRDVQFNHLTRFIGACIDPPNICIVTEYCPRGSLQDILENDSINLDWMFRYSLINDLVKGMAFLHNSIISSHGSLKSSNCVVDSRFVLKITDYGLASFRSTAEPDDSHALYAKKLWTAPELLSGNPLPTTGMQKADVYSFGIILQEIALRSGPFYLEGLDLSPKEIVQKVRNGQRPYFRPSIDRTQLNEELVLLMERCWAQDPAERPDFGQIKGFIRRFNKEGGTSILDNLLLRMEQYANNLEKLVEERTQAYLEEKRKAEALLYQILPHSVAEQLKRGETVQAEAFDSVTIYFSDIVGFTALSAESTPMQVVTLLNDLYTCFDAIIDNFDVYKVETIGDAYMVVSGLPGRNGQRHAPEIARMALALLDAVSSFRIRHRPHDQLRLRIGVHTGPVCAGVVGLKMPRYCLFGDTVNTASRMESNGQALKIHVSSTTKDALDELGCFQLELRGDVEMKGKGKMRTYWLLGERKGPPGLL
ADAM10 inh – ADAM10 inhibition, QFRET primary screen | hit rate 0.62% among 370,000 | O14672 | recombinant ADAM10, EDANS/DABCYL FRET peptide cleavage, 3 h | AID 720582 | inhibition, % at 7 µM;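 active = inhibition above a per-campaign cutoff equal to the mean of compounds falling between control-based bounds plus 3 SD, cut at about 20% in these data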;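 note: 0% = DMSO wells while the 100% control is not disclosed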
ADAM17 inh – inhibitors of human ADAM17 | P78536 | recombinant ADAM17, EDANS/DABCYL FRET peptide cleavage | inhibition, % at 6.95 µM | hit rate 0.83% among 370,000 | AID 720648;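 active = inhibition above the mean of compounds lying between control limits plus 3 SD, set per campaign, cut at about 8.5% in these data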;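 note: 0% = DMSO-only wells as the low control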
NPR1 activator – GC-A (human) enzyme activation; activation, % at 10 µM; hit rate 0.14% among 370,000; P16066; AID 1671463; HEK293 GC-A cells, cGMP TR-FRET, EC30 ANP; 0% at EC30 ANP, 100% saturating ANP; in the data active = activation above about 40%
ADAM10 confirm – confirmation of inhibitors of human ADAM10; shares compounds with ADAM10 inh; hit rate 1% among 2,100; ADAM10 QFRET peptide cleavage, EDANS fluorescence; inhibition, % at 6.95 µM;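 active = inhibition above about 20% chosen separately for each screening run, limit read from the data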;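 note: 0% = DMSO wells and 100% = marimastat wells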
ADAM17 ctr – counter-screen for ADAM10 exosite inhibitors: inhibitors of human ADAM17; shares compounds with ADAM10 inh; ADAM17 QFRET peptide cleavage, EDANS fluorescence; hit rate 0.5% among 2,100; inhibition, % at 6.95 µM;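 active = mean triplicate inhibition above the solvent-only control wells' mean plus 3 SD, cut at about 12% in these data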;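 note: 0% = DMSO wells and 100% = marimastat wells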
ADAM10 ctr – counter-screen for ADAM17 exosite inhibitors: inhibitors of human ADAM10; shares compounds with ADAM17 inh; recombinant ADAM10, EDANS/DABCYL FRET peptide cleavage, 3 h; inhibition, % at 6.95 µM; hit rate 47% among 2,900; AID 743256;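 active = mean inhibition over the triplicate runs exceeds the activity threshold set in the earlier primary screen, cut at about 20% in these data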;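 note: 0% = DMSO wells and 100% = marimastat wells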
ADAM17 confirm – confirmation of inhibitors of human ADAM17; shares compounds with ADAM17 inh; recombinant ADAM17, EDANS/DABCYL QFRET peptide cleavage; inhibition, % at 6.95 µM; hit rate 65% among 2,900;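 active = mean inhibition across replicates above the hit cutoff set in the primary screen, cut at about 8.5% in these data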;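 note: 0% = DMSO wells and 100% = marimastat wells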
An asterisk follows results filed as active; . = not tested or not shown.

SMILES	FAS TE block	GC-B act	ADAM10 inh	ADAM17 inh	NPR1 activator	ADAM10 confirm	ADAM17 ctr	ADAM10 ctr	ADAM17 confirm
CN(C)c1ccc(CN(CC2CCCO2)C(=O)c2cc3ccccc3o2)cc1 (centres undefined)	8.3	2.6	3.9	1.4	-0.6	.	.	.	.
CCn1cc([N+](=O)[O-])c(C(=O)N2N=C(c3ccc(OC)cc3OC)CC2c2ccccc2O)n1 (centres undefined)	6.1	0.6	8.2	2.6	4.4	.	.	.	.
CCOc1ccccc1NC(=O)COC(=O)Cc1ccc(-c2ccccc2)cc1	32.3	-3.7	10.7	5.2	1.0	.	.	.	.
COc1ccc(NC(=O)CN(C)C(=O)c2cn(-c3ccccc3)nc2-c2ccc(Cl)cc2)cc1	19.0	-4.2	20.4*	10.1*	-4.6	7.2	2.0	38.5*	17.7*
N#CCC[C@H]1CC[C@]2(CCCN(C(=O)c3ccc4ccccc4n3)C2)O1	.	-3.0	-0.6	0.4	3.2	.	.	.	.
OC(c1ccccc1)c1nc(-c2csc3ccccc23)cs1 (centres undefined)	14.8	-0.1	33.1*	16.4*	-2.5	3.5	1.0	29.8*	15.9*
COc1cccc(CCNC(=O)CCc2nc(-c3ccccc3F)no2)c1	.	-4.6	-8.2	0.6	-0.6	.	.	.	.
Cc1nn(Cc2ccccc2)c(C)c1/C=N/NC(=O)CNc1cccc(C(F)(F)F)c1	12.4	1.6	21.3*	11.1*	-1.7	3.6	0.6	18.9	10.1*
CCc1ccc(NC(=O)C2CCN(S(=O)(=O)c3ccc4c(c3)NC(=O)C(C)S4)CC2)cc1 (centres undefined)	10.6	-5.8	25.6*	13.6*	-12.6	1.1	-0.1	21.4*	11.2*
NC(=O)COC(=O)c1ccc(Cl)c(S(=O)(=O)N(Cc2ccccc2)c2ccc(Cl)cc2)c1	35.8	-19.9	25.9*	10.3*	-42.5	7.8	2.1	24.3*	13.6*
CC(C)C[C@H](NC(=O)c1nc[nH]c1C(=O)NCc1ccccc1)C(=O)OCc1ccccc1	21.4	0.3	25.4*	10.3*	-1.4	7.4	3.9	34.7*	15.7*
c1ccc(-n2c(SCc3cccc4ccccc34)nnc2-c2ccncc2)cc1	.	-8.8	3.1	3.4	-9.1	.	.	.	.
O=C1C=C(c2cccc(Cl)c2O)C[C@@H](c2ccc(Cl)cc2)C1	22.5	0.4	21.6*	13.9*	0.1	8.4	1.6	21.9*	13.0*
CC(C)N1CCCCC(NC(=O)c2cccc(C(F)(F)F)c2)C1=O (centres undefined)	.	-2.1	6.5	1.0	1.4	.	.	.	.
COC(=O)C(Nc1ccccc1Cl)(c1cc(C)c(O)c(C)c1)C(F)(F)F (centres undefined)	29.9	.	29.8*	12.6*	.	8.8	3.6	41.2*	20.2*
CCN(CC)c1ccc(NC(=O)/C=C\c2ccccc2Cl)cc1	18.1	0.3	26.8*	14.3*	-5.0	6.4	2.7	37.7*	18.8*
CC(=O)O[C@@H]1CCC[C@@]2(C(=O)N(Cc3ccccc3)c3ccc(-c4c(C)noc4C)cc32)[C@H]1NC(=O)CCc1ccccc1	.	-12.8	23.2*	10.3*	-19.9	8.6	1.9	19.0	10.6*
Cc1c(NC(=O)Nc2ccc(Cl)cc2)c(=O)n(-c2ccccc2)n1C	-5.4	2.2	-5.9	-0.3	2.3	.	.	.	.
CCOC(=O)C1=CN(Cc2cccc(F)c2)S(=O)(=O)NC1CCc1ccccc1 (centres undefined)	32.2	-0.2	21.1*	11.9*	-1.0	8.7	2.9	50.7*	19.7*
Oc1ccc(Cl)cc1CNCc1ccc(Cl)cc1	0.7	-1.5	1.1	-1.7	-0.6	.	.	.	.

Assay outcomes from PubChem BioAssay.
